MITF primary = MITF inhibitors, primary screen, biochemical, AlphaScreen, human. inhibition, % at 2.6 µM. 0.91% of 650,000 active. Microphthalmia-associated transcription factor (Homo sapiens), O75030. AlphaScreen MITF homodimerization, bead proximity signal. AID 1259374, 2018; in the data active means inhibition above about 50%;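 further: 0% = vehicle wells with protein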
Target sequence (O75030 whole entry, looked up): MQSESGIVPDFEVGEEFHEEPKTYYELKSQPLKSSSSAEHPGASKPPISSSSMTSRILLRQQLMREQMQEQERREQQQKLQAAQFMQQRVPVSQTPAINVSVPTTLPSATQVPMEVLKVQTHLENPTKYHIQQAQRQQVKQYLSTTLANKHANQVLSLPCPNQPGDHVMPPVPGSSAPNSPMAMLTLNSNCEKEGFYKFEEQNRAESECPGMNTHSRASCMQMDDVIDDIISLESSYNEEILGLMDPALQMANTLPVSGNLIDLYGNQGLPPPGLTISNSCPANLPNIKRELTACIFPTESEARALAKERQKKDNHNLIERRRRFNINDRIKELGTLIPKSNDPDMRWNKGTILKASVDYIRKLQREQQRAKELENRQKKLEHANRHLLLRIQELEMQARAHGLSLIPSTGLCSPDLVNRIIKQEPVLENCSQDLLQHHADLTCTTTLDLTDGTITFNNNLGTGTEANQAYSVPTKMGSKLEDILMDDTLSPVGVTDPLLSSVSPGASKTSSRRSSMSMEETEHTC
GPR151 ag = activators of human GPR151, primary screen, cell-based, PathHunter beta-arrestin, luminescence. AID 1508602, 2020. 1% of 650,000 active. PathHunter beta-arrestin GPR151 cells. G-protein coupled receptor 151 (Homo sapiens), Q8TDV0. activation, % at 11.2 µM; in the data active means activation above about 4.9%;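 further: 0% = median of compound wells and 100% = cells with positive control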
TEAD-YAP block = TEAD-YAP interaction inhibition, primary screen, TEAD-YAP interaction inhibitor project, luminescence, HEK-TIYL cells; TEAD-Gal4/YAP UAS-luciferase luminescence; inhibition, % at 9.12 µM; 1.4% of 640,000 active; AID 1259422, 2018; in the data active means inhibition above about 32%;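 further: 0% = median of test compound wells and 100% = reference inhibitor wells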
FBW7 act = FBW7 E3 ligase activators, primary screen, biochemical, AlphaScreen, human | F-box/WD repeat-containing protein 7 (Homo sapiens), Q969H0 | AlphaScreen FBW7–phospho-cyclin E peptide binding, activator screen | normalized activity (activation), % at 26.1 µM | 0.13% of 650,000 active | AID 1259310, 2017; in the data active means normalized activity above about 1.9%;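 further: purified mutant Fbw7 with reduced substrate affinity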
GPR151 confirm = GPR151 activators, triplicate retest, confirmation, cell-based, PathHunter beta-arrestin, luminescence. shares compounds with GPR151 ag. GPR151 PathHunter beta-arrestin cells, 90 min; % of EA-reagent control over plate median. activation, % at 11.2 µM. 6,700 tested, under 10 active. AID 1508609, 2020;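 active means mean percent activation across replicates above the confirmation screen cutoff of 4.91%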
GPR119 counter = GPR119 activators in beta-arrestin cells, counter-screen for GPR151 activator project, cell-based, PathHunter beta-arrestin, luminescence, triplicate; shares compounds with GPR151 ag; 90 min; 0 = compound-well median, 100 = enzyme-acceptor control; activation, % at 11.2 µM; 0.3% of 6,700 active; AID 1508611, 2020;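 active means mean percent activation in the counterscreen above 29.09%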;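 further: counterscreen on off-target GPR119 to flag nonselective hits from the GPR151 activator screen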
The depositor's hits bear a star; . = no result shown; ! = repeats disagree. In the library only some 3.4% were active in any assay of this set; here they are far more common.

SMILES | MITF primary | GPR151 ag | TEAD-YAP block | FBW7 act | GPR151 confirm | GPR119 counter
Cc1ccc(-c2csc3ncc(C(=O)Nc4cc(C(C)(C)C)nn4C)c(=O)n23)cc1 | 2 | 0 | -2 | 0 | . | .
C=CCn1c(SCC(=O)Nc2cccc(C)c2)nnc1-c1ccccc1O | 6 | 1 | 13 | 0 | . | .
Cc1nc2sccn2c1CN1CCCC(CO)(Cc2cccc(Cl)c2)C1 (stereo unspecified) | 0 | 5.0* | 42* | 0 | 0 | 14
c1ccc(Nc2nc(Nc3cnccn3)nc3c2ncn3-c2ccsc2)cc1 | -11 | 0 | -37 | 0 | . | .
Cc1csc(C(C)N(C)c2nc3nonc3nc2NC2CC2)n1 (stereo unspecified) | -53 | -1 | 4 | 0 | . | .
COc1cccc(-n2c(SCC(=O)N3CCC(C)CC3)nc3n[nH]c(C)c3c2=N)c1 | 15 | 0 | 13 | 0 | . | .
CCOC(=O)C1=C(C)NC2=C(C(=O)CC(c3ccccc3)C2)C1c1cc(OC)ccc1OC (stereo unspecified) | -2 | 2 | 1 | 0 | . | .
COc1ccccc1Cc1noc(-c2cc(Cl)ccc2OC)n1 | 7 | 6.3* | 1 | 0 | 0 | -3
Cc1ccc(C(=O)Nc2ccc(C(=O)N/N=C/c3cccc(C)n3)cc2)cc1 | 1 | 6.1* | 14 | 0 | 0 | -3
CN(C)c1ccc(/C=N/NC(=O)c2ccn(C)n2)cc1 | 13 | -4 | -13 | 0 | . | .
CCn1ncc(C(=O)N2CCC(c3nc(N4CCCC4)ncc3-c3cc(C)no3)CC2)c1C | -16 | 0 | 2 | 0 | . | .
COCCn1c(C)cc(C(=O)CSc2nc(C)c(C)c(C)n2)c1C | 6 | 1 | -5 | 0 | . | .
COc1ccc(OC)c(NC(=O)CN2C(=O)C3C4CCC(C4)C3C2=O)c1 (stereo unspecified) | -2 | 0 | 4 | 0 | . | .
Cn1c(COc2ccc(Cl)cc2)nnc1SCC(=O)NC(C)(C)C | -2 | -1 | -2 | 0 | . | .
O=C(c1csc(-n2cccc2)n1)N1CCN(c2ccccc2O)CC1 | 3 | -1 | 2 | 0 | . | .
CN(c1ccc(C(=O)N2CCCC2)cc1)S(=O)(=O)c1ccc(Cl)cc1 | 10 | 6.6* | 1 | 0 | -1 | -16
Cc1cc(-c2ccncc2)cc2[nH]c(C3COc4ccccc4O3)nc12 (stereo unspecified) | 7 | 1 | -33 | 0 | . | .
CCOc1ccc(/C=C2\SC(=S)N(C(CC)C(=O)O)C2=O)cc1 (stereo unspecified) | -10 | 6.0* | -6 | 0 | 0 | 6
Cc1nc2ccc(Cl)cn2c1C(=O)NN=C1CCCCC1 | 0 | 0 | 11 | 0 | . | .
CC1CCCN(CC(O)COc2ccccc2)C1 (stereo unspecified) | -7 | 0 | 8 | 0 | . | .
COc1ccc(C(C)=O)cc1CC1(C)C(=O)Nc2ccc(F)cc21 (stereo unspecified) | 17 | -1 | -1 | 0 | . | .
CC(C)Cn1c(CN2CCN(c3ccc(F)cc3)CC2)nc2c1c(=O)n(C)c(=O)n2C | 11 | 10* | 2 | 0 | 1 | 6
COCCN/C=C1\C(=O)c2ccccc2N(Cc2ccc(Cl)cc2)S1(=O)=O | 13 | -1 | -3 | 0 | . | .
CCN(CC)S(=O)(=O)c1ccc(C(=O)Nc2c3c(nn2-c2ccccc2C)CSC3)cc1 | -18 | 1 | -1 | 0 | . | .
CC(C)(C)c1ccc(C(=O)Nc2ccc3oc(-c4ccc(F)cc4Cl)nc3c2)cc1 | 11 | 0 | -1 | 0 | . | .
SMILES | MITF primary | GPR151 ag | TEAD-YAP block | FBW7 act | GPR151 confirm | GPR119 counter
COc1ccc(-c2noc(CN(C(C)C)S(=O)(=O)c3ccc(F)cc3)n2)cc1 | -5 | 11* | -5 | 0 | 0 | -7
O=c1[nH]c(=O)n(-c2ccccc2Cl)c(O)c1C=NCCCn1ccnc1 | 19 | 4.9* | 6 | 0 | 0 | -3
O=C(NCCc1ccc(O)cc1)c1cnc(-c2ccc(N3CCOCC3)nc2)s1 | -2 | 5.1* | 0 | 0 | -1 | -4
CCN1c2ncccc2C(=O)NC12CCN(C(=O)c1ccco1)CC2 | 11 | 0 | -2 | 0 | . | .
COc1ccc(-c2noc(CN(C(=O)c3ccccc3F)C(C)C)n2)cc1 | 16 | 5.4* | -5 | 0 | 0 | 10
CCOC(=O)C(C#N)C(=O)c1ccc(N2C(=O)CCC2=O)cc1 (stereo unspecified) | 9 | 6.6* | 14 | 1 | -1 | -10
COc1ccc(NC(=O)Nc2ccc(C(=O)N3CCCCC3)cc2)cc1 | 14 | 12* | -4 | 1 | 1 | 3
O=C(Nc1ccc(C(F)(F)F)cc1)c1cc(S(=O)(=O)NCc2ccccc2)ccc1F | 17 | -3 | 17 | 1 | . | .
COc1cccc(/C=N/NC(=O)c2cc(-c3ccco3)[nH]n2)c1O | 41 | 0 | 23 | -1 | . | .
Cc1csc(NC(=O)CSc2nccn2Cc2ccc(Cl)cc2)n1 | -8 | 1 | -2 | 0 | . | .
Cc1ccc(N(CC(=O)NC2CC3CCC2C3)S(C)(=O)=O)cc1Cl (stereo unspecified) | 11 | 2 | 5 | 0 | . | .
COc1ccc(-c2nnc(SCC(=O)N3c4ccccc4CC3C)o2)cc1 (stereo unspecified) | 4 | 5.8* | -10 | 0 | 1 | 13
C=CCOc1ccc(C(=O)N(Cc2nc(-c3ccc(OC)c(OC)c3)no2)C(C)C)cc1 | 12 | 12* | 0 | 0 | -1 | 6
CC1(C)OC(=O)C(=CNC(CCC(N)=O)C(=O)O)C(=O)O1 (stereo unspecified) | 12 | 6.4* | -10 | 0 | 1 | -3
COc1cccc2cc(-c3csc(NC(=O)CCC(=O)N4CCC(C(N)=O)CC4)n3)c(=O)oc12 | -8 | 5.2* | -21 | 0 | 0 | 10
CN(C)C(=O)CCc1nc(-c2ccc(Cl)cc2)no1 | -6 | 7.2* | -47 | 0 | -1 | -18
Cc1nnc(SCC(=O)Nc2ccc(Cl)c(Cl)c2)s1 | 10 | 0 | 18 | 0 | . | .
Cc1nc(NS(C)(=O)=O)sc1C(=O)O | 11 | 5.0* | 8 | 0 | 0 | 5
CCCCC(c1nnnn1CCOC)N1CCN(c2ccccc2)CC1 (stereo unspecified) | 7 | 5.1* | -1 | 0 | 1 | 9
COc1cc(C2C(C(=O)OC3CCCCC3)=C(C)NC3=C2C(=O)CC(C)(C)C3)cc(OC)c1OC (stereo unspecified) | -9 | 12* | -5 | 0 | 0 | 6
C=C(C)c1cccc(C(C)(C)NC(=O)Nc2ccccc2F)c1 | 15 | 9.5* | 18 | 0 | 0 | -8
NC(=O)CC(c1ccccc1)c1ccc2c(c1)OCO2 (stereo unspecified) | 0 | 6.4* | 12 | 0 | 0 | 6

Screening results as filed in PubChem.
